ALR H2O2 inh: inhibitors of human ALR sulfhydryl oxidase, primary screen, biochemical, H2O2 detection, HRP-luminol luminescence, single point; FAD-linked sulfhydryl oxidase ALR (Homo sapiens), P55789; purified ALR, DTT oxidation; inhibition, % (concentration not given with the values); 3.8% of 290,000 active;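 active means mean replicate inhibition above about 79%, with every replicate also reaching it, limit read from the data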
Target sequence (P55789 whole entry, looked up): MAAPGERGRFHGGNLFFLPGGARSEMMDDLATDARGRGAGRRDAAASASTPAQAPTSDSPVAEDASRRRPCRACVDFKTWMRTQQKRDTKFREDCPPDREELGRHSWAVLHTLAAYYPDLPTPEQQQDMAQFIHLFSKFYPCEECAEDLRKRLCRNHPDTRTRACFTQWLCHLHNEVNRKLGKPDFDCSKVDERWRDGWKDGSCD
AHR activator: AHR activators, primary screen, cell-based, luminescence, luciferase reporter, human. Aryl hydrocarbon receptor (Homo sapiens), P35869. AHR-responsive luciferase reporter cells. activation, % at 5 µM. 2.5% of 320,000 active. AID 2796, 2010; in the data active means activation above about 47%;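 further: 0% = vehicle wells and 100% = reference agonist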
Efflux pump inh: inhibitors of Candida efflux pumps in yeast, primary screen, S. cerevisiae, Nile Red, multiplex; S. cerevisiae Candida pump triplex; inhibition, % at 10 µM; 0.44% of 330,000 active;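 active means plate passing quality check with inhibition over a set limit, or well fluorescence over plate mean plus 4 SD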;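 further: Nile Red retained in pooled yeast measured as flow cytometry median fluorescence; 0% = buffer negative control and 100% = Enniatin B positive control; higher means more Nile Red kept so more efflux inhibition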
Mot1-301 SUMO: yeast Mot1-301 growth rescue at high temperature, primary screen, SUMOylation pathway inhibitor project, S. cerevisiae, ATP luminescence, 38.5C | S. cerevisiae Mot1-301 growth rescue; percent above DMSO median, 100 means doubled | growth rescue, % at 18.8 µM | 1% of 320,000 active | AID 2716, 2010;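 active means every valid replicate shows activation above 250% relative to neutral control wells; inactive means the rest, any valid replicate at or below 250%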;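 further: OY570 slx delta 5 strain wells were the positive control but not used for scaling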
VLA-4 inh: inhibition in human VLA-4 binding assay, primary screen, VLA-4 allosteric modulator project, MLPCN library, flow cytometry, VLA-4 expressing cells; ligand binding flow cytometry; inhibition, % (about 7 µM as worked out from the volumes in the protocol); 0.2% of 330,000 active; Integrin alpha-4 (Homo sapiens), P13612; in the data active means inhibition above about 50%
A1 inh: caspase 3/7 activation in MEF A1-2A-BIM cells, primary screen, A1 inhibitor project, cell-based, luminescence, HTS. Caspase-Glo 3/7 luminescence, 3 h; percent of clofoctol response, vehicle zero. AID 2462, 2010. caspase activation, % (test concentration not listed). 0.066% of 330,000 active;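 active means over half of replicate activation scores above 10%, or exactly half above 10 with the replicate mean above 10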
Numbers without * were called inactive. This is a sample that favours compounds with a hit; in the whole collection about 7.2% have one here.

For C[C@H]1CNC(=O)C(=O)N1C[C@H](Cc1ccc(O)cc1)NC(=O)CC12CC3CC(CC(C3)C1)C2 the results were ALR H2O2 inh 6.4, AHR activator 1.8, Efflux pump inh 0.2, Mot1-301 SUMO 0.2, VLA-4 inh 7.6 and A1 inh 0.0.
`CN(C)c1nc2ccccc2c(N)c1-c1ccccc1` gave ALR H2O2 inh -2.3, AHR activator 55.1*, Efflux pump inh 0.0, Mot1-301 SUMO 20.4, VLA-4 inh 14.6 and A1 inh 0.4.
For Cc1ccc(CCC(=O)Nc2ccc(C)c(C)c2)o1 the results were ALR H2O2 inh 37.8, AHR activator 1.1, Efflux pump inh 0.3, Mot1-301 SUMO -26.2, VLA-4 inh 7.0 and A1 inh -0.8.
CC1=C(C(=O)Nc2cccc(C(=O)NC3CCCCC3C)c2)SCCO1 (centres undefined) was read as ALR H2O2 inh 0.9, AHR activator 1.2, Efflux pump inh 0.0, Mot1-301 SUMO -0.2, VLA-4 inh 3.9 and A1 inh inconclusive.
O=C(O)Cc1ccc(NC(=O)C2CC=CCC2C(=O)O)cc1 (centres undefined) was read as ALR H2O2 inh -9.5, AHR activator -2.0, Efflux pump inh 0.1, Mot1-301 SUMO 625.4*, VLA-4 inh 4.5 and A1 inh -0.1.
For Nc1ccc(N2CCN(c3ccccc3)CC2)c(F)c1 the results were ALR H2O2 inh 78.8*, AHR activator -3.5, Efflux pump inh 0.0, Mot1-301 SUMO 76.5, VLA-4 inh 4.8 and A1 inh 0.0.
COc1ccc(C2=NOC(Cn3nc(C(=O)NCc4ccc(C)cc4)cc3-c3ccccc3)C2)cc1 (centres undefined) was read as ALR H2O2 inh 1.9, AHR activator 1.2, Mot1-301 SUMO -3.8 and A1 inh -0.2.
COc1ccccc1N1CCN(C(=O)CN2C(=O)c3ccccc3C2=O)CC1 was read as ALR H2O2 inh 1.1, AHR activator 0.1, Efflux pump inh -0.2, Mot1-301 SUMO -24.1, VLA-4 inh 20.9 and A1 inh -0.5.
CCOc1ccc(CSC2=NCCN2)cc1[N+](=O)[O-] was read as ALR H2O2 inh 99.1*, AHR activator 3.1, Efflux pump inh -0.1, Mot1-301 SUMO inactive, VLA-4 inh -0.4 and A1 inh 0.7.
CC(=O)c1cccc(Nc2cc(C)nc3c(C)cccc23)c1 was read as ALR H2O2 inh -5.5, AHR activator 50.0*, Efflux pump inh -0.1, Mot1-301 SUMO -1.4, VLA-4 inh 20.6 and A1 inh -0.7.
`CC(C)c1c(O)nc(SCC(=O)N2CCOCC2)[nH]c1=O` gave ALR H2O2 inh 95.7*, AHR activator 0.8, Efflux pump inh -0.1, Mot1-301 SUMO -11.1, VLA-4 inh -0.2 and A1 inh 0.4.
O=C(C[n+]1cc(-c2ccc(Cl)cc2)n2c1CCC2)Nc1nc(-c2ccc(F)cc2)cs1 was read as ALR H2O2 inh -9.9, AHR activator 2.4, Efflux pump inh 0.3, Mot1-301 SUMO 247.6, VLA-4 inh 6.0 and A1 inh 0.3.
For Cc1occc1-c1nnc(SCC(=O)c2ccc(F)cc2)o1 the results were ALR H2O2 inh 96.6*, AHR activator -5.8, Efflux pump inh 0.2, Mot1-301 SUMO 2.5, VLA-4 inh -1.5 and A1 inh -0.3.
Screening O=S(=O)(Nc1ccc(N2CCCCC2)cc1)c1ccc(F)cc1F returned ALR H2O2 inh 68.9, AHR activator -0.6, Efflux pump inh 0.2, Mot1-301 SUMO 4.2, VLA-4 inh -3.5 and A1 inh -0.2.
`COCCn1cnnc1SCC(=O)c1ccc(S(=O)(=O)N2CCCC2)cc1` gave ALR H2O2 inh 87.4*, AHR activator 5.5, Efflux pump inh 0.3, Mot1-301 SUMO -1.0, VLA-4 inh 6.9 and A1 inh 1.0.
COc1cc(NC(=O)CCCNC(=O)c2ccc(Cl)cc2)cc(OC)c1OC was read as ALR H2O2 inh 19.1, AHR activator 2.1, Efflux pump inh 0.7, Mot1-301 SUMO -14.0, VLA-4 inh 2.7 and A1 inh 0.0.
Screening C/C(=N\Nc1ccc(C)c(Cl)c1)c1cccnc1 returned ALR H2O2 inh 99.1*, AHR activator 54.1*, Efflux pump inh 0.0, Mot1-301 SUMO 19.0, VLA-4 inh -2.1 and A1 inh 0.0.
`CC(C)NS(=O)(=O)c1ccc2c3c(cccc13)CC2` gave ALR H2O2 inh -15.9, AHR activator -1.0, Efflux pump inh 0.0, Mot1-301 SUMO -7.5, VLA-4 inh 7.3 and A1 inh -1.0.
Screening CC(C)CC(=O)Nc1ccc(C(=O)CN2CCC(C)CC2)cc1 returned ALR H2O2 inh -15.6, AHR activator -0.5, Efflux pump inh 0.0, Mot1-301 SUMO 2.4, VLA-4 inh 8.5 and A1 inh -0.1.
O=S(=O)(c1ccc(Br)s1)N1CCC2(CC1)OCCO2 was read as ALR H2O2 inh 3.2, AHR activator 3.5, Efflux pump inh -0.1, Mot1-301 SUMO -11.5, VLA-4 inh 8.3 and A1 inh 0.1.
For O=[N+]([O-])c1ccc(/C=C/c2ccc3cccc([N+](=O)[O-])c3n2)cc1 the results were AHR activator 105.9*, Efflux pump inh 0.2, Mot1-301 SUMO 10.0, VLA-4 inh 2.1 and A1 inh -0.1.
O=C(COc1ccc2ccc(=O)oc2c1)Nc1ccc(N2CCCCC2)cc1 was read as ALR H2O2 inh 23.6, AHR activator -0.1, Efflux pump inh 0.0, Mot1-301 SUMO -4.7, VLA-4 inh 3.6 and A1 inh 1.4.
For CC1(C)c2cc(O)ccc2OC1N1CCOCC1 (centres undefined) the results were ALR H2O2 inh 98.9*, AHR activator -0.3, Efflux pump inh -0.3, Mot1-301 SUMO 56.2, VLA-4 inh -9.6 and A1 inh 9.5*.
For O=C(c1cccn2c(=O)c3ccccc3nc12)N1CCN(c2ccccn2)CC1 the results were ALR H2O2 inh 6.1, AHR activator 2.4, Efflux pump inh -0.1, Mot1-301 SUMO 16.2, VLA-4 inh 8.2 and A1 inh 0.2.
CCC(=O)N1CCc2cc(S(=O)(=O)NC(C(=O)NC3CCCc4ccccc43)C(C)C)ccc21 (centres undefined) was read as AHR activator 0.5, Efflux pump inh -1.0, VLA-4 inh 4.2 and A1 inh 0.1.
`COc1ccc(C2SCC(=O)N2c2c(C)n(C)n(-c3ccccc3)c2=O)cc1OC` (centres undefined) gave ALR H2O2 inh -4.4, AHR activator -2.6, Efflux pump inh -0.2, Mot1-301 SUMO -10.8, VLA-4 inh 15.8 and A1 inh 0.4.
For Cc1noc(NS(=O)(=O)c2ccc(NC(=O)CSc3nc4ccccc4[nH]3)cc2)c1C the results were ALR H2O2 inh 74.9, AHR activator 0.4, Efflux pump inh 0.0, Mot1-301 SUMO 5.0, VLA-4 inh 10.1 and A1 inh 0.1.
`Cc1onc(-c2ccccc2)c1C(=O)NC(=S)NNC(=O)c1ccc(O)cc1O` gave ALR H2O2 inh 92.2*, AHR activator 5.0, Efflux pump inh -0.1, Mot1-301 SUMO -5.9, VLA-4 inh 16.8 and A1 inh 0.0.
